Hits are enriched below; roughly 3.7% of the tested compounds scored in any of these assays.
PTHR1 agonist: activates the human parathyroid hormone receptor PTHR1; Potency, µM (series often up to 115 µM), inactives show at the highest dose activation, usual class: activators; Q03431; 410,000 compounds, 0.075% hits; HEK293 GP2 PTHR1 cells, GloSensor cAMP luminescence, 1 h; further: potency means the concentration at half of the fitted maximal effect; nearly all actives have a fitted effect of over 55% in size
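HEK-293-derived GP2 cells expressing PTHR1 and a GloSensor cAMP reporter, 3,000/well, plated overnight, given luciferin plus IBMX (each 0.5 mM as added) for 1 h at 37 °C, then compound for 1 h at 37 °C. Luminescence was read after 15 min at room temperature.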
BRCA1 expr act: activators of BRCA1 expression; 380,000 compounds, 1.1% hits; MCF7-BRCA1-FFLuc reporter, luminescence, 48 h; response scale: scaled: vehicle 0%, 10 µM genistein 100%; Potency, µM (highest dose often 46.1 µM), without a hit: top-dose activation, hits mostly activators; further: potency means the concentration at half of the fitted maximal effect; nearly all actives have a fitted effect of over 80% in size
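Luminescence from a BRCA1-driven firefly luciferase in MCF7 cells was read after 48 h compound exposure at 37 C. Data normalized against DMSO and a 10microM genistein activation control, then curve-fitted across the titration.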
D3 ag: activates the human D3 dopamine receptor. D3R DiscoveRx beta-arrestin cells, luminescence, 90 min. P35462. 410,000 compounds, 0.58% hits. max activation, %; in the data active means max activation above about 30%; further: 0% is about no effect
Target sequence (P35462 whole entry, looked up): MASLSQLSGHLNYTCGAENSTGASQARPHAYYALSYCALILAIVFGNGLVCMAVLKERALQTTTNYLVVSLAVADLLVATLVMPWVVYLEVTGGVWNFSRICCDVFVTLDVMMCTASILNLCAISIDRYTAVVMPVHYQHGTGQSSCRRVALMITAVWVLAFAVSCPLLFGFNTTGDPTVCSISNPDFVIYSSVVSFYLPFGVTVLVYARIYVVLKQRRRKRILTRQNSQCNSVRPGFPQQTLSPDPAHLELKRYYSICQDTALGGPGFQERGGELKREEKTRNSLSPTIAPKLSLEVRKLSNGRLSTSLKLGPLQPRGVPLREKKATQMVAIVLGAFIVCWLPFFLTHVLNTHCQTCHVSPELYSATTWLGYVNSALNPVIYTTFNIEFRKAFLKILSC
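Agonist mode: compounds and dopamine controls were applied to plated cells for 90 min at 37 degrees C after an overnight attachment at 1500 cells/well. Luminescent read-out followed 30 - 60 minutes at room temperature with DiscoveRx detection reagent.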
B2AR arrestin: recruits beta-arrestin to the human beta2-adrenergic receptor | beta-arrestin recruitment to beta2AR, cell-based reporter | Potency, µM (series often up to 46.1 µM), inactives show top-dose activation, usual class: activators | 330,000 compounds, 0.02% hits | AID 492947;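 further: potency means the concentration at half of the fitted maximal effect; 0% = DMSO controls and full agonism = EC100 isoproterenol or metaproterenol; nearly all actives have a fitted effect of over 65% in size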
D3 antag: antagonists of human D3 dopamine receptor; P35462; D3R cells, DiscoveRx beta-arrestin luminescence, antagonist mode; stronger effect = lower value; max response, negative = inhibition, %; AID 652054; 360,000 compounds, 2.5% hits; in the data active means max response below about -50%; inconclusive means no clear call, values can overlap the other calls; further: on the % scale 0 is the no-effect control and ±100 the full control effect
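Cells expressing the human receptor were seeded at 1500 cells/well, incubated overnight at 37 degrees C in 5% CO2, then exposed to library compounds with dopamine controls for 90 minutes at 37 degrees C before luminescent detection.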
RGS4 inh: inhibitors of human regulator of G protein signaling 4. P49798. Transcreener GDP fluorescence polarization, RGS4-accelerated GTP hydrolysis. Potency, µM (top dose mostly 114 µM), inactives show at the top dose activity change, negative = inhibition, actives largely listed as inhibitors. 390,000 compounds, 0.039% hits; further: potency means the concentration at half of the fitted maximal effect; on the % scale 0 is the no-effect control and ±100 the full control effect; nearly all actives have a fitted effect of over 75% in size
Target sequence (P49798 whole entry, looked up): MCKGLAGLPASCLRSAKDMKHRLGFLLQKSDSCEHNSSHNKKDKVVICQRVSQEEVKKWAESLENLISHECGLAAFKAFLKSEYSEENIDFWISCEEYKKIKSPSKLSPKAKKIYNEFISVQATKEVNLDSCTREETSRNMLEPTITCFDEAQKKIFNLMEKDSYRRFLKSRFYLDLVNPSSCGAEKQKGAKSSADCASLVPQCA
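MLSMR compounds (23 nl, pin-transferred) preincubated 10 min at room temperature with a 500nM (2x) first reagent, then RGS4 at 900nM (2x) plus Transcreener GDP mix added; fluorescence polarization (620/688 nm) read before and after 90 min at 30 °C.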
An asterisk follows results filed as active; i = inactive; ? = inconclusive; . = no result shown; ! = a repeat was not active; [ ] = remark or other dose. Unless noted, the call rests on the fitted dose curve; in most records, active means well fitted curve in the direction sought with a large enough effect; inconclusive means small, poorly fitted or top-dose-only effect, or another doubt; inactive means no such curve, though single readings can be large; an effect the other way counts as inactive or inconclusive.

SMILES	PTHR1 agonist	BRCA1 expr act	D3 ag	B2AR arrestin	D3 antag	RGS4 inh
CCCCNC(=O)CSc1nc2ccccc2nc1Cc1ccc(Cl)cc1	i	.	-9	.	.	-5%
Cc1cc(C)c(C(=O)C(C)OC(=O)c2ccc(Cl)nc2)cc1C (stereo unspecified)	-38%	3%	4	0%	7	19%
COc1cc(CN2CCC(C(=O)NC(c3ccc(-c4ccccc4)cc3)c3cnccn3)CC2)cc(OC)c1 (stereo unspecified)	-20%	-57%	-10	.	-54*	.
O=C(Cc1ccc([N+](=O)[O-])cc1)N1CCN=C1SCc1ccccc1	i	-71%	2	-2%	3	-18%
CCCn1c(N)c(N(CCOC)C(=O)c2ccccc2)c(=O)[nH]c1=O	i	-19%	23	0%	14	6%
N#C/C(C(=O)Oc1ccccc1)=C1\C=CC=CN1	-18%[57.5 µM]	3.2µM*	-8	0%	-17	12%
Cc1cccc(N2CCN(CC3CCCCC3)CC2)c1C	?	6%	-24	-1%	-97*	19%
COc1ccc(NC(=O)CN2CCN(c3ccccc3)CC2)cc1	-20%	17%	2	0%	-14	-1%
Cc1ccc(CN(Cc2cccn2-c2nnc(N3CCCC3=O)s2)C(=O)Nc2ccccc2C(F)(F)F)cc1	-11%	.	-12	.	.	-20%
COCC(=O)n1nc(-c2ccc(C)cc2)nc1NCc1ccc(F)cc1	i	10µM*	-9	0%	-9	9%
N#C/C(=C\c1cccs1)C(=O)NCc1ccccc1	-18%	-10%	6	-1%	4	?
COc1cccc(C2CC(C(F)(F)F)n3nc(C(=O)Nc4c(C)n(C)n(-c5ccccc5)c4=O)cc3N2)c1 (stereo unspecified)	-25%	-16%	5	0%	-87*	3%
CCN1CCN(C(=O)c2cc3sccc3n2CC(=O)c2ccccc2)CC1	i	5%	-38	0%	-56*	3%
CCc1ccc(S(=O)(=O)c2nnn3c2nc(N2CCN(c4ccccc4)CC2)c2cc(Cl)ccc23)cc1	i	.	-8	.	.	0%
Clc1ccc2c(-c3ccccc3)nc(-c3cccs3)nc2c1	i	14%	5	.	48	.
CC(C)C(=O)N1C2CCC1CC(O)(c1ccc(F)cc1)C2 (stereo unspecified)	i	-6%	-8	-1%	-67*	-2%
O=C(Nc1sc2c(c1C(=O)O)CCC2)c1ccccc1	-13%	-1%	-3	0%	-52*	10%
CC(=O)C[C@@H]1OC[C@H](Cc2ccccc2)N1S(=O)(=O)c1ccc(C)cc1	-3%	.	2	.	20	.
Cc1ccc(-n2c(-c3ccccc3)c[nH]c2=S)cc1	-27%	-22%	41*	0%	0	?
CCc1nc2cc3sc(CC)nc3cc2s1	i	44%	-6	-1%	5	15%
O=C(NCC1CCCO1)C1CCCN(S(=O)(=O)c2ccc(F)cc2)C1 (stereo unspecified)	i	4%	0	-1%	-11	16%
Cn1c(NCC(O)c2ccccc2)nc2c1c(=O)n(Cc1ccc(Cl)c(Cl)c1)c(=O)n2C (stereo unspecified)	-17%	-77%	33*	.	?	?
COc1cc(OC)c(S(=O)(=O)NC(C)C)cc1C(=O)O	i	5%	-8	0%	11	20%
COc1ccc(C2=Nn3c(nnc3-c3ccc(OC)cc3)SC2)cc1	?	-73%	-6	0%	?	-42%
CCOc1ccccc1CN1CCN(S(=O)(=O)CC)CC1	-8%[57.5 µM]	-9%	-5	0%	-51*	13%
SMILES	PTHR1 agonist	BRCA1 expr act	D3 ag	B2AR arrestin	D3 antag	RGS4 inh
O=C(CN1CCC(n2nnc3cc(F)ccc32)CC1)Nc1ccccc1N1CCOCC1	-8%[57.5 µM]	-1%	-5	0%	-55*	-5%
COc1ccc(Cl)cc1NC(=O)CCN1CCN(Cc2ccccc2)CC1	-8%	-7%	-3	0%	?	10%
Cn1c(N)c(C(=O)COC(=O)c2cc(C3CC3)nc3ccccc23)c(=O)n(C)c1=O	i	-13%	36*	-2%	125	10%
CCOC(=O)N1CCC(N2CCN(c3ccccc3)CC2)CC1	-12%	-2%	35*	2%	8	-9%
COc1ccc([N+](=O)[O-])cc1NC(=O)C(C)c1ccccc1 (stereo unspecified)	i	-19%	-12	0%	-13	-2%
C=CCN(C/C(=N\O)c1sc(C(=O)OCC)nc1C)c1cccc(Br)c1	-62%	-17%	63*	.	4	8%
O=C(COc1ccc2c(c1)OCO2)Nc1nccs1	-30%	3.2µM*	-5	0%	-8	8%
CCOc1cc(CNS(=O)(=O)c2ccc3c(c2)C(C)(C)C(=O)N3)cc(OCC)c1OCC	i	.	3	.	.	2%
CC1(C(=O)NS(=O)(=O)C2CC2)CCCN(C(=O)c2cccc(OC(F)(F)F)c2)C1 (stereo unspecified)	-2%	0%	6	.	-5	.
CC(C)CC1NC(=O)c2cccnc2-n2c1nc1cc(F)ccc1c2=O (stereo unspecified)	i	2%	-5	.	-21	.
COc1ccc(NC(=O)CCC(=O)OCc2ccc([N+](=O)[O-])cc2)cc1	84%	25%	-1	-1%	-15	23%[11.4 µM]
C=CCn1c(SCC(=O)N(C)C2CCS(=O)(=O)C2)nnc1-c1ccncc1 (stereo unspecified)	i	-3%	-2	0%	-54*	5%
O=C(Nc1cccc(Oc2ccccc2)c1)C1Cc2c(-c3ccc4c(c3)OCO4)ccnc2O1 (stereo unspecified)	-5%	-36%	-9	.	-15	.
Cc1cccc(Cc2ccc(Cl)nn2)c1	-17%	6%	3	0%	1	8%
CC1CCN(C(=O)c2[nH]cnc2C(=O)Nc2ccc(Cl)cc2)CC1	i	0%	45*	0%	9	3%
COc1ccc(C(c2nnnn2C(C)(C)C)N2CCN(C/C=C/c3ccccc3)CC2)cc1 (stereo unspecified)	-20%	0%	-14	.	-67*	.
CN(C)S(=O)(=O)N1CCc2ccc(NC(=O)c3ccccc3Cl)cc2C1	-15%	77%	-3	0%	-24	-3%
O=C(C1=C[C@@H](c2ccc(C(F)(F)F)cc2)C[C@@H](OCc2ccc(CO)cc2)O1)N1CCOCC1	-47%	-12%	5	0%	8	-1%
C=CCn1c(N2CCOCC2)nc2c1c(=O)[nH]c(=O)n2C	-17%	-7%	0	-1%	-6	4%
COCCC1CCCCN1C(=O)c1ccc2nc(Cc3ccccc3F)oc2c1 (stereo unspecified)	-31%	7.9µM*	-4	0%	-17	6%
O=C(Nc1ccccc1F)Nc1ccccc1F	-4%	5µM*	12	0%	7	-4%
